According to PubChem BioAssay (EPA / NIEHS):
Records with an inconclusive call do not appear. Calls of active or inactive are those of the source. How the source made its calls, unless noted: active means hit-call score of the fitted dose curve at least 0.9, where 1 is the maximum; inconclusive means response in the unintended direction; inactive means score below 0.9.

How the values were obtained:
[1] = molecular target: Nuclear receptor subfamily 1 group I member 2 (Homo sapiens) (UniProt O75469); test: ATG_PXR_TRANS: Attagene TRANS-FACTORIAL HepG2 Assay for human Pregnane X Receptor (PXR) (AID 2283008)
In short: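 Multiplexed TRANS reporter panel in HepG2; this component tracks PXR-Gal4-driven reporter mRNA after 24 h dosing, measured by RT-PCR with capillary electrophoresis fluorescence, fitted against DMSO.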

[2] = molecular target: human Retinoic Acid Receptor gamma (RARg), RARG (gene 5916) (UniProt P13631); test: ATG_RARg_TRANS: Attagene TRANS-FACTORIAL HepG2 Assay for human Retinoic Acid Receptor gamma (RARg) (AID 2283009)
In short: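 Gain-of-signal relative to DMSO is reported from fluorescent capillary electrophoresis of RT-PCR reporter products. These came from HepG2 cells expressing transfected RARg-GAL4 chimeras with UAS reporters, harvested 24 h after dosing.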

[3] = molecular target: human RAR-related Orphan Receptor beta (RORb), RORB (gene 6096) (UniProt Q92753); test: ATG_RORb_TRANS: Attagene TRANS-FACTORIAL HepG2 Assay for human RAR-related Orphan Receptor beta (RORb) (AID 2283010)
In short: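 Multiplexed transcription-factor reporter assay: HepG2 cells transiently carrying NR-Gal4/GAL4-UAS constructs, 24 h treatment, mRNA quantified by RT-PCR plus capillary electrophoresis fluorescence; activity scored as induction over DMSO.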

[4] = molecular target: human RAR-related Orphan Receptor gamma (RORg), RORC (gene 6097) (UniProt P51449); test: ATG_RORg_TRANS: Attagene TRANS-FACTORIAL HepG2 Assay for human RAR-related Orphan Receptor gamma (RORg) (AID 2283011)
In short: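 Chimeric RORg-Gal4 transactivation in transfected HepG2; 24 h exposure; RT-PCR/capillary electrophoresis readout of reporter mRNA, DMSO baseline.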

[5] = molecular target: human Retinoid X Receptor beta (RXRb), RXRB (gene 6257) (UniProt P28702); test: ATG_RXRb_TRANS: Attagene TRANS-FACTORIAL HepG2 Assay for human Retinoid X Receptor beta (RXRb) (AID 2283013)
In short: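 After a 24 h incubation with test chemical, transfected HepG2 cells carrying NR-Gal4 fusions and GAL4-UAS reporter transcription units yield RNA whose reporter cDNA is FAM-labelled, HpaI-cut and sized by capillary electrophoresis; increases over DMSO are scored.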

[6] = read-out: E-selectin (Homo sapiens) (UniProt P16581); test: BSK_3C_Eselectin: BioMAP Diversity Plus: 3C Assay for Eselectin Biomarker Activity (AID 2283015; active means hit-call score of the fitted dose curve at least 0.9, where 1 is the maximum; inactive means score below 0.9); settings: primary human endothelial cells (HUVEC); actives raise or lower the signal
In short: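 Endpoint derived by bidirectional fitting against DMSO vehicle; signal is ELISA-detected E-selectin from primary HUVEC at 24 h post-dosing, with parallel SRB staining (0.1% SRB, 560 nm) flagging cytotoxicity.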

[7] = read-out: Interleukin-1 alpha (IL1a), IL1A (gene 3552); test: BSK_BE3C_IL1a: BioMAP Diversity Plus: BE3C Assay for Interleukin-1 alpha (IL1a) Biomarker Activity (AID 2283016; active means hit-call score of the fitted dose curve at least 0.9, where 1 is the maximum; inactive means score below 0.9); settings: primary human bronchial epithelial cells; actives raise or lower the signal
In short: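 Measured in human lung primary bronchial epithelial cells: IL-1a by ELISA at 24 h after dosing, with bidirectional fitting against DMSO.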

[8] = read-out: Monocyte Chemoattractant Protein-1 (MCP1), CCL2 (gene 6347); test: BSK_3C_MCP1: BioMAP Diversity Plus: 3C Assay for Monocyte Chemoattractant Protein-1 (MCP1) Biomarker Activity (AID 2283017; active means hit-call score of the fitted dose curve at least 0.9, where 1 is the maximum; inactive means score below 0.9); settings: primary human endothelial cells (HUVEC); actives raise or lower the signal
In short: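 Using human vascular primary endothelium, researchers measured MCP-1 by ELISA 24 h after treatment, with DMSO serving as negative control for bidirectional fitting.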

[9] = molecular target: human Thyroid Receptor alpha (THRa1), THRA (gene 7067) (UniProt P10827); test: ATG_THRa1_TRANS: Attagene TRANS-FACTORIAL HepG2 Assay for human Thyroid Receptor alpha (THRa1) (AID 2283014)
In short: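 Measured here is mRNA from a GAL4-UAS reporter in transfected HepG2 cells carrying a Gal4-fused receptor, 24 h post-dose. DMSO served as negative control and baseline.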

[10] = molecular target: Retinoic acid receptor RXR-alpha (Homo sapiens) (UniProt P19793); test: ATG_RXRa_TRANS: Attagene TRANS-FACTORIAL HepG2 Assay for human Retinoid X Receptor alpha (RXRa) (AID 2283012)
In short: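 Chimeric NR-GAL4 trans-activation in HepG2, 24 h treatment; reporter transcripts quantified by fluorescence on capillary electrophoresis, analysed for upward change from DMSO.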

Measured: AC50

Chain of E-selectin (Homo sapiens) (P16581 whole entry, looked up): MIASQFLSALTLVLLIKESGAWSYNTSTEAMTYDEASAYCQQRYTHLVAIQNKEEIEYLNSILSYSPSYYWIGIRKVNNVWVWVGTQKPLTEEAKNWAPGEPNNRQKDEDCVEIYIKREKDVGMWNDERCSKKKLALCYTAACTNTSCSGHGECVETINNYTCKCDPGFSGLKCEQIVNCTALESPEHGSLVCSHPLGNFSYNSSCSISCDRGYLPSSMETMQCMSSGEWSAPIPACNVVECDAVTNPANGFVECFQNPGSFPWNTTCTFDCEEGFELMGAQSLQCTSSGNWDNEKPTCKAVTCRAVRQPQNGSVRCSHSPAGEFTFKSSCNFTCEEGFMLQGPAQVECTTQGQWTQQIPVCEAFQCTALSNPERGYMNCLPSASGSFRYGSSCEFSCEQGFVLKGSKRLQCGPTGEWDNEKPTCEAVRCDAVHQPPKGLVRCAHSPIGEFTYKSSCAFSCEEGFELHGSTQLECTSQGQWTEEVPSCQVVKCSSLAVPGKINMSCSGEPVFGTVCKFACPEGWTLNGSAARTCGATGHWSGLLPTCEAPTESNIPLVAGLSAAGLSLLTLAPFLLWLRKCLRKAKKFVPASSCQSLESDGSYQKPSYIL
Chain of human RAR-related Orphan Receptor gamma (RORg), RORC (gene 6097) (P51449 whole entry, looked up, the tested form may be a part): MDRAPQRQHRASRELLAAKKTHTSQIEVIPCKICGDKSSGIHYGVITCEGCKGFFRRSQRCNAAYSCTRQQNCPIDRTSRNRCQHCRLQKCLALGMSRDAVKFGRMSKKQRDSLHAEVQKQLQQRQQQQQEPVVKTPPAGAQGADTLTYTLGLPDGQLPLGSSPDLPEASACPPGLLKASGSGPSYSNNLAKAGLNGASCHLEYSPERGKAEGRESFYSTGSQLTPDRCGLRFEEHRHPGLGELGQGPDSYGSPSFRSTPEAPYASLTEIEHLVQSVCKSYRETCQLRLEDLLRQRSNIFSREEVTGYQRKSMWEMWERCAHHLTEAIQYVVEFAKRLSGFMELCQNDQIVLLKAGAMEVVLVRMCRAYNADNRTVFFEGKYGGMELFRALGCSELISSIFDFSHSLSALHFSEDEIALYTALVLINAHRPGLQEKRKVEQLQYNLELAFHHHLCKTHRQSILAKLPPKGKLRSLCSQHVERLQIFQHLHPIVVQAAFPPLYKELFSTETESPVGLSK
Chain of human Retinoid X Receptor beta (RXRb), RXRB (gene 6257) (P28702 whole entry, looked up, the tested form may be a part): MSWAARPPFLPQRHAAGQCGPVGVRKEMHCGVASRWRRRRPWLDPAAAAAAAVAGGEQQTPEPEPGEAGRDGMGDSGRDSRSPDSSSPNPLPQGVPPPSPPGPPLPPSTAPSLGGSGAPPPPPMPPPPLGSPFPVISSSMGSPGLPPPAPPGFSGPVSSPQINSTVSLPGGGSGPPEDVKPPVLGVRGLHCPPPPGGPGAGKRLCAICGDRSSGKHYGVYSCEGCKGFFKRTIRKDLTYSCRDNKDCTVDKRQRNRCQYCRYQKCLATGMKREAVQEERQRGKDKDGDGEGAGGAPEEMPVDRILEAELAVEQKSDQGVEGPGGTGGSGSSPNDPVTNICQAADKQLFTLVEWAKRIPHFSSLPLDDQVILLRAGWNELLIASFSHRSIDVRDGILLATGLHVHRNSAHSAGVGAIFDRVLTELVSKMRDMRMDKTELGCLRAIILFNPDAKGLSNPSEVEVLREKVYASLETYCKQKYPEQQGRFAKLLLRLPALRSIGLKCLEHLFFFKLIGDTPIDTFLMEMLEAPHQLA
Chain of Nuclear receptor subfamily 1 group I member 2 (Homo sapiens) (O75469 whole entry, looked up, the tested form may be a part): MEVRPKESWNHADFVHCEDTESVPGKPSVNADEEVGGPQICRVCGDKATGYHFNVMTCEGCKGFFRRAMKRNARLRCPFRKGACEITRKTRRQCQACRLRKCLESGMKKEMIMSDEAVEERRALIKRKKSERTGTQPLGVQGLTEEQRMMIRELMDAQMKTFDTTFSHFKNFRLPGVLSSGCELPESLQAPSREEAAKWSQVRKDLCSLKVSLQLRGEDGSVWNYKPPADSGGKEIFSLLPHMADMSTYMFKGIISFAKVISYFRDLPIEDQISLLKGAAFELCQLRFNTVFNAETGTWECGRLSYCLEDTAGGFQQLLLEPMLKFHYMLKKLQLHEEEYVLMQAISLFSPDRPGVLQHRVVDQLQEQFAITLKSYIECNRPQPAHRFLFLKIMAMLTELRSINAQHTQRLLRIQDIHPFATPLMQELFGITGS
Chain of human Retinoic Acid Receptor gamma (RARg), RARG (gene 5916) (P13631 whole entry, looked up, the tested form may be a part): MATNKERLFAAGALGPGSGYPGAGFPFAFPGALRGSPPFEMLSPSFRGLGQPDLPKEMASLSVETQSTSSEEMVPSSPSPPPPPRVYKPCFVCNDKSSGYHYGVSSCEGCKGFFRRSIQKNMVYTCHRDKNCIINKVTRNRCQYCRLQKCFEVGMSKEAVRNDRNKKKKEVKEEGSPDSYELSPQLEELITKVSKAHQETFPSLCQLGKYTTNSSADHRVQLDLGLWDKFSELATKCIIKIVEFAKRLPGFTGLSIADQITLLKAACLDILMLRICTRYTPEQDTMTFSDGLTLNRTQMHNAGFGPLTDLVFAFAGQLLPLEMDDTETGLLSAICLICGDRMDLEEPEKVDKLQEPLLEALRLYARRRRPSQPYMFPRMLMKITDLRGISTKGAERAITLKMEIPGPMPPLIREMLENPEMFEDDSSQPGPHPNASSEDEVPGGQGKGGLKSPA
Chain of Retinoic acid receptor RXR-alpha (Homo sapiens) (P19793 whole entry, looked up, the tested form may be a part): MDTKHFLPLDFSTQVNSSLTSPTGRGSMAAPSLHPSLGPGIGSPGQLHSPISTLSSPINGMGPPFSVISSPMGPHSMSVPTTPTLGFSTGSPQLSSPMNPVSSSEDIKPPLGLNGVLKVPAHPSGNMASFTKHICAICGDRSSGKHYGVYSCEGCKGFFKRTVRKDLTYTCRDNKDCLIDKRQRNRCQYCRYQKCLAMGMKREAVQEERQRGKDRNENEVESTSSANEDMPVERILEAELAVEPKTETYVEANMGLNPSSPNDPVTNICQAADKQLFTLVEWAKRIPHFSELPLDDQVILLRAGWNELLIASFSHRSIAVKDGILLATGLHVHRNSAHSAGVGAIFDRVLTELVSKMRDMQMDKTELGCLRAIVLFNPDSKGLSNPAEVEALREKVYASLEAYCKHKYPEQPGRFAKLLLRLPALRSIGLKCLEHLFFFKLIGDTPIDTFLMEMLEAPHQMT
Chain of human Thyroid Receptor alpha (THRa1), THRA (gene 7067) (P10827 whole entry, looked up, the tested form may be a part): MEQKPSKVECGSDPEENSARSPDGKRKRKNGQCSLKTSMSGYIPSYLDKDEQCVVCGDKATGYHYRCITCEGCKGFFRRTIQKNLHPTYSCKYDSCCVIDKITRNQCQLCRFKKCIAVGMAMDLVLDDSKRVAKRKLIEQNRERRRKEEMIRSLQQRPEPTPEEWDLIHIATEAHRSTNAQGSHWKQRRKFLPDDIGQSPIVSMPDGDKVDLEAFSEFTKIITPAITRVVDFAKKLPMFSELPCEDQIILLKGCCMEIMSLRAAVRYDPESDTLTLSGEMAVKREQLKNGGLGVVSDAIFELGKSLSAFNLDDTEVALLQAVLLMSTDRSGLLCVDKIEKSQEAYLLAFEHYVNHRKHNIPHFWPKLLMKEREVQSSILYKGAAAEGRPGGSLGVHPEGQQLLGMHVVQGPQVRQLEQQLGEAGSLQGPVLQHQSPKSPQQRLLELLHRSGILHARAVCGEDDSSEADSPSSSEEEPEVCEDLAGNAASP
Chain of human RAR-related Orphan Receptor beta (RORb), RORB (gene 6096) (Q92753 whole entry, looked up, the tested form may be a part): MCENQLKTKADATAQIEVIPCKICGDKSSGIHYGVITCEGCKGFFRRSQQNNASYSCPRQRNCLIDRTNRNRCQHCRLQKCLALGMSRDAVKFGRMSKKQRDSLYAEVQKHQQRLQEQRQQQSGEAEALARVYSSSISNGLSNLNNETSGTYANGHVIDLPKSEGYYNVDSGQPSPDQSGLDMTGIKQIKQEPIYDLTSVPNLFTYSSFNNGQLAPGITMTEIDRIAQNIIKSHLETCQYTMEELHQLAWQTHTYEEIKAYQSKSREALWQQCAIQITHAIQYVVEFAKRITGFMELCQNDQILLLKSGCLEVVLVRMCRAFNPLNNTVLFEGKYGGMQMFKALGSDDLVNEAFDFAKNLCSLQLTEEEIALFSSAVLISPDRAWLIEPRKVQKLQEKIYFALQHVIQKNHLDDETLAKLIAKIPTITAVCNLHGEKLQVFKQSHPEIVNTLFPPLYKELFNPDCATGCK

CSC(=O)c1c(C(F)F)nc(C(F)(F)F)c(C(=O)SC)c1CC(C)C
active: [1] 1.66 µM | [5] 15.1 µM | [8] 31.2 µM
inactive: [2] | [3] | [4] | [6] | [7]

CCN(CC)c1nc(C)cc(OP(=S)(OC)OC)n1
active: [1] 13.8 µM | [5] 33.7 µM
inactive: [2] | [4] | [9] | [6] | [7] | [8]

Nc1c(Cl)c(F)nc(OCC(=O)O)c1Cl
inactive: [1] | [2] | [3] | [5] | [6] | [7] | [8]

CS(=O)(=O)c1cc(C(F)(F)F)ccc1C(=O)c1cnoc1C1CC1
inactive: [1] | [2] | [4] | [5] | [6] | [7] | [8]

Cc1nc(N(C)C)nc(OC(=O)N(C)C)c1C
inactive: [1] | [2] | [3] | [4] | [9] | [6] | [7] | [8]

COC(=O)N(C(=O)N1CO[C@@]2(C(=O)OC)Cc3cc(Cl)ccc3C2=N1)c1ccc(OC(F)(F)F)cc1
inactive: [2] | [3] | [4] | [5] | [9] | [6] | [7] | [8]
active: [1] 5.9 µM

CCOC(=O)C(C)OC(=O)c1cc(Oc2ccc(C(F)(F)F)cc2Cl)ccc1[N+](=O)[O-] (stereo not given)
inactive: [1] | [2] | [5] | [9] | [6] | [7]
active: [8] 10.6 µM

O=C(Nc1ccccc1-c1ccc(Cl)cc1)c1cccnc1Cl
inactive: [1] | [3] | [4] | [5] | [9] | [6] | [7] | [8]

O=P(O)(O)CCCl
inactive: [1] | [2] | [4] | [10] | [5] | [6] | [7] | [8]

CCCN(CC)CC1COC2(CCC(C(C)(C)C)CC2)O1 (stereo not given)
inactive: [1] | [2] | [3] | [4] | [5] | [9] | [6] | [7] | [8]

COCc1cnc(C2=NC(C)(C(C)C)C(=O)N2)c(C(=O)O)c1 (stereo not given)
inactive: [1] | [2] | [3] | [5] | [9] | [6] | [7] | [8]

O=c1n(Cl)c(=O)n(Cl)c(=O)n1Cl
inactive: [1] | [2] | [3] | [4] | [10] | [5] | [6] | [7] | [8]

COc1cc(Cl)c(OC)cc1Cl
inactive: [1] | [2] | [5] | [9] | [6] | [7] | [8]

CCOc1cc(C(C)(C)C)ccc1C1COC(c2c(F)cccc2F)=N1 (stereo not given)
inactive: [1] | [2] | [4] | [5] | [7]
active: [6] 18.9 µM | [8] 27.6 µM

CCNP(=S)(OC)O/C(C)=C/C(=O)OC(C)C (stereo not given)
inactive: [1] | [2] | [4] | [5] | [6] | [7] | [8]

CCN(CC)C(=O)C(C)Oc1cccc2ccccc12 (stereo not given)
inactive: [3] | [4] | [10] | [5] | [6] | [7] | [8]
active: [1] 0.503 µM
